Each structure is given as a SMILES string. About 660 (0.2%) of roughly 330,000 compounds were called active. This is one part of a sample in which actives are shown more often than they occur.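 Rule for the calls: active = inhibition of at least 40% at 10 µM in the primary screen; inactive = the rest.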

This assay relates to intestinal alkaline phosphatase [Mus musculus]. Description: mouse intestinal phosphatase enzyme inhibition – biochemical, luminescence, uHTS, primary screen (AID 2806).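 Note: plate controls were DMSO with enzyme for no effect and no enzyme wells for full effect.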 The settings on record: purified mouse IAP, CDP-Star luminescence, 30 min; at 10 µM; stronger effect = higher value.
For `O=[N+]([O-])c1cc(Cl)cc(/C=N/NC(=S)Nc2cc(S(=O)(=O)N3CCOCC3)ccc2Cl)c1O`, the inhibition (usually the change of the read-out against control, counted positive when it falls) was 40.5% (active).
To `Cc1ccc(C(=O)N/N=C/c2sc(=O)n(Cc3cccc(C(=O)O)c3)c2Cl)cc1` belongs 11.7% (inactive); to `Clc1ccc(CSc2nnc3c(n2)[nH]c2ccccc23)cc1`, 12.9% (inactive).
To `NC(=O)NC(=O)CSc1nc2cc([N+](=O)[O-])ccc2n1-c1cccc(C(F)(F)F)c1` belongs 14.7% (inactive); to `COc1cccc(C(=O)OCc2cc(=O)oc3c(C)c(C)ccc23)c1OC`, 8.2% (inactive).
To `CCN(CC)P(=O)(C(NC(=O)OC)C(F)(F)C(F)(F)C(F)(F)C(F)F)N(CC)CC` (stereo not drawn) belongs 1.2% (inactive); to `CCCC(=O)Nc1ccc(C(=O)N/N=C/c2ccc[nH]2)cc1`, 40.9% (active); to `Clc1cccc(Cl)c1OCCOCCNCc1ccccc1`, -0.1% (inactive).
`Cc1nc(CC(=O)NNS(=O)(=O)c2ccc(F)c(Cl)c2)cs1`: the inhibition was 1.6% (inactive).
To `Cc1cccc(OCC(O)Cn2c(N3CCCCC3)nc3c2c(=O)[nH]c(=O)n3C)c1` (stereo not drawn) belongs -1.1% (inactive).
To `CN1CCCc2cc(C#N)c(=O)[nH]c21` belongs 5.2% (inactive).
To `COc1cc(CN2CCNC(=O)C2CC(=O)NCCc2ncccc2C)cc(OC)c1` (stereo not drawn) belongs 5.5% (inactive).
`COC(=O)c1ccc(S(=O)(=O)c2ccc(C(=O)OC)s2)s1`: the inhibition is 7.9% (inactive).
To `CN(C)N(C)C(=O)C(O)(c1ccccc1)c1ccccc1` belongs 2.1% (inactive).
For `CN(CC(=O)NNC(=O)CNC(=O)c1ccccc1Cl)S(=O)(=O)c1ccc(Cl)cc1`, the inhibition is -5.3% (inactive).
As to `O=C(Nc1nnc(CCOCCOCCc2nnc(NC(=O)c3ccco3)s2)s1)c1ccco1`, the inhibition was 0.5% (inactive).
`O=C(Nc1nc(-c2ccco2)c(-c2ccco2)s1)c1ccco1`: the inhibition was 64.2% (active).
In the case of `Cc1ccc(OCc2nnc(NC(=O)OCC(C)C)s2)cc1`, the inhibition was 0.4% (inactive).
To `CN(C)c1ccc(N/C=C/C(=O)C(F)(F)F)cc1` belongs 7.4% (inactive); to `CN(C(=O)C1CCN(c2ncnc3c2nc2n3CCCCC2)CC1)C1CCCCC1`, -5% (inactive).
Take `O=C(CCCN=C1NS(=O)(=O)c2ccccc21)OCC(=O)c1ccc(F)c(F)c1`: the inhibition was -12.2% (inactive).
Consider `CCOc1ccc(NS(=O)(=O)c2cc(C)c(C)cc2C)cc1`, for which the inhibition was -7.7% (inactive).
To `O=S(=O)(c1ccc(NC(=S)NN=C(C2CC2)C2CC2)cc1)N1CCOCC1` belongs 37.7% (inactive); to `CC(=O)c1sc(N/N=C\c2ccc(C)cc2)nc1C`, 10.3% (inactive).
To `Cc1ccccc1NC(=O)C1CCCN(C(=O)NCc2ccccc2)C1` (stereo not drawn) belongs -10.1% (inactive); to `Cc1ccc(S(=O)(=O)NCCSC(C)(C)C)cc1`, -3.9% (inactive).
To `NC(=O)C1CCCN(CC(=O)N2CCN(c3ccccc3)CC2)C1` (stereo not drawn) belongs 15% (inactive); to `c1ccc(CSc2nnc(-c3ccco3)c(-c3ccco3)n2)cc1`, 49% (active).
